High-throughput results from PubChem.
Sampled rows, rich in hits. Any-hit rate of the full collection: about 18%.
DT40 TDP1 CPT: DT40-hTDP1 cell growth loss with CPT; chicken DT40 Tdp1-/-;hTDP1 cells + 20 nM CPT, ATP luminescence, 48 h; Potency, µM (highest dose often 46.2 µM), without a hit: top-dose activity change, negative = growth inhibition, most hits filed as inhibitors; actives 12% (n = 420,000); further: potency means the concentration at half of the fitted maximal effect; nearly all actives have a fitted effect of over 55% in size
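Cell growth measured by CellTiter-Glo luminescence after a minimum 48 h, 37 C compound exposure with 20 nM CPT in Tdp1-knockout DT40 cells stably expressing hTDP1, seeded 400/well; qHTS titration format.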
LDHA block: inhibitors of human lactate dehydrogenase A | P00338 | purified LDHA, NADH/diaphorase-resazurin fluorescence; active compounds read low | activity change, % (values are at about 110 or 230 µM) | actives 0.15% (n = 480,000); in the data active means activity change below about -30%; inconclusive means mostly about -25% to -30%;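 further: plate controls were DMSO wells for no effect and wells without enzyme for full effect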
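Enzyme activity of human lactate dehydrogenase 5 (2 nM; 0.06 mM NADH, 0.2 mM pyruvate, 5 min, RT) is measured via a resazurin/diaphorase fluorescence readout of residual NADH.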
VP16 counter: Gal4-VP16 reporter inhibition counter-screen; AID 2546; actives 3.5% (n = 310,000); Drosophila S2 Gal4-VP16 UAS-luciferase, luminescence, 20 h; Potency, µM (highest dose often 53.6 µM), without a hit: at the top dose activity, negative = inhibition, most hits filed as inhibitors;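 further: Gal4-VP16 expression switched on by copper sulfate through the metallothionein promoter; potency means the concentration at half of the fitted maximal effect; nearly all actives have a fitted effect of over 50% in size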
TDP1 cell noCPT: qHTS for Inhibitors of human tyrosyl-DNA phosphodiesterase 1 (TDP1): qHTS in cells in absence of CPT; Potency, µM (titrated, usually from 46.2 µM), inactives show at the top dose activity change, negative = growth inhibition, hits mostly inhibitors; AID 686978, 2013; actives 15% (n = 420,000); DT40 Tdp1-/- hTDP1 cells, no CPT, ATP luminescence, 48 h; further: potency means the concentration at half of the fitted maximal effect; nearly all actives have a fitted effect of over 55% in size
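DT40 Tdp1-/-;hTDP1 cells, no CPT (DMSO vehicle only), 400 cells/well; compounds pin-transferred; ≥48 hr, 37 °C; CellTiter-Glo 30 min RT dark, luminescence read.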
RORgamma inh: blocks mouse ROR gamma transcriptional activity. P51450. actives 5.4% (n = 310,000). Drosophila S2 Gal4-RORgamma UAS-luciferase reporter, 20 h. Potency, µM (highest dose often 53.6 µM), inactives show top-dose activity change, negative = inhibition, hits mostly inhibitors; further: potency means the concentration at half of the fitted maximal effect; nearly all actives have a fitted effect of over 60% in size
Target sequence (P51450 whole entry, looked up, the tested form may be a part): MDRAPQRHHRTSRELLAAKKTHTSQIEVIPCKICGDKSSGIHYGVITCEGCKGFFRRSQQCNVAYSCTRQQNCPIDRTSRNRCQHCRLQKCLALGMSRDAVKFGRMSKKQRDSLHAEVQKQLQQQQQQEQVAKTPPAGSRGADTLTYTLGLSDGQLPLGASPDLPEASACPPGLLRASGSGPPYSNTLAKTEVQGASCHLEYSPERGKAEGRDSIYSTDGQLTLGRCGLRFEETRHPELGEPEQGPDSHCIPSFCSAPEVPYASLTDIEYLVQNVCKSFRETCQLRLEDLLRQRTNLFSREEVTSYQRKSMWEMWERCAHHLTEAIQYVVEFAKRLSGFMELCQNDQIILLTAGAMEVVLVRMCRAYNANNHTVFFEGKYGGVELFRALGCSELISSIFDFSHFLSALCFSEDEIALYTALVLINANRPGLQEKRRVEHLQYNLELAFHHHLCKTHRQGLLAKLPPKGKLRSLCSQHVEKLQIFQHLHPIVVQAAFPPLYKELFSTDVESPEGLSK
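Luminescence from a UAS-regulated Photinus luciferase reporter in stably transfected Drosophila Schneider cells is measured; decreased signal marks ROR gamma inhibition. Fusion expression is induced by 700 uM copper sulfate for 20 hr.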
IL1B secr inh: inhibitors of inflammasome signaling (IL-1 beta secretion); THP-1 LPS/ATP IL-1B secretion, AlphaLISA, 16 h; active compounds read low; activity change, % at 57.5 µM; actives 4.7% (n = 360,000); in the data active means activity change below about -50%; inconclusive means mostly about -30% to -49%
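Secreted IL-1B measured by AlphaLISA bead assay after 16 h compound exposure of THP-1 cells; compounds (final up to 57.5 uM) added 1 h before LPS (250 ng/mL) and ATP (1.25 mM) stimulation; lower signal means less secretion.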
* hit, by the source's call; u = inconclusive; x = no result given; [ ] = another dose, or the depositor's remark. Unless noted, the call rests on the fitted dose curve; in most records, active means well fitted curve in the direction sought with a large enough effect; inconclusive means small, poorly fitted or top-dose-only effect, or another doubt; inactive means no such curve, though single readings can be large; an effect the other way counts as inactive or inconclusive. Unless noted, on the % scale 0 is the no-effect control and ±100 the full control effect.

SMILES	DT40 TDP1 CPT	LDHA block	VP16 counter	TDP1 cell noCPT	RORgamma inh	IL1B secr inh
CC(C)(C)c1cc(NCCCn2ccnc2)n2ncc(-c3ccc(Cl)cc3)c2n1	u	0	0%	18µM*	u	-86*
O=C(Nc1ccc(Cl)cc1)c1nccnc1-c1nc2ccccc2s1	x	10	x	x	x	x
N#CC1=C(N)N(c2ccc(F)cc2)C2=C(C1c1ccc(O)cc1)S(=O)(=O)CC2 (stereo unspecified)	21µM*	15	-6%	u	-22%	0
O=C(c1nn(Cc2ccccc2)c(=O)c2ccccc12)N1CCN(c2ccccc2)CC1	x	-7	x	x	x	x
CCC(O)c1c(-c2ccccc2)nn(C)c1Cl (stereo unspecified)	u	1	-8%	15µM*	7%	78
CCOc1ccc(NCc2nc3ccccc3n2CCOc2ccc(C)cc2)cc1	6.5µM*	-4	x	8.2µM*	x	x
Cc1nnc(N/N=C/c2ccc(O)c([N+](=O)[O-])c2)[nH]c1=O	-16%	0	-15%	-19%	-33%	1
CN(Cc1nc2ccccc2n1C(F)F)S(=O)(=O)c1ccccc1Br	x	9	x	x	x	x
Brc1ccc(C=Nc2ccc(Nc3ccccc3)cc2)s1	u	8	-7%	16µM*	u	-11
CCOC(=O)N1CCN(C(=O)Cn2nc(-c3ccccc3F)ccc2=O)CC1	x	2	x	x	x	x
CCOC(=O)c1sc(C)c2c(=O)n(Cc3ccc(Cl)cc3)c(C)nc12	23µM*	-1	-2%	16µM*	43%	0
CCOc1ccc(OCC)c(NC(=O)CN2CCN(c3cc(C)ccc3C)CC2)c1	21µM*	-6	-5%	23µM*	u	-24
CCCCNCc1cc(Br)c(OCc2cccs2)c(OC)c1	u	-5	-9%	u	-22%	-25
CCCCC(=O)NNC(=S)NC(=O)c1ccc([N+](=O)[O-])cc1	u	-5	11µM*	29µM*	2.5µM*	30
Cc1cccc(CNc2nc(-c3cccnc3)nc3ccccc23)c1	u	x	-22%	u	-4%	x
S=c1[nH]nc(-c2ccco2)n1/N=C/c1cccc(Cl)c1Cl	-2%	-13	u	u	u	0
O=C1/C(=C/c2ccncc2)SC(=S)N1C1CCS(=O)(=O)C1 (stereo unspecified)	5.8µM*	14	u	8.2µM*	11µM*	-92*
Cn1c(=O)c2cc(NC(=O)NCc3ccc(F)cc3)ccc2n1C/C=C/c1ccccc1	8.2µM*	-2	x	9.2µM*	x	63
CCCc1c(C)nc(Nc2nc(C)c3cc(C)ccc3n2)[nH]c1=O	x	2	x	x	x	x
Cc1cccc(C)c1NC(=O)CN1CCN(Cc2csc(-c3cccc(Br)c3)n2)CC1	x	-4	x	x	x	x
Cn1c(=O)[nH]c(=O)c2c1nc(N1CCN(CC(N)=O)CC1)n2Cc1ccc(Cl)cc1Cl	x	-2	x	x	x	x
Cc1sc(N2CCOCC2)nc1-c1ccc(NS(C)(=O)=O)cc1	x	-8	x	x	x	x
Cc1cccc(NC(=S)N(CCCN2CCOCC2)C(C)c2cc3ccccc3o2)c1C (stereo unspecified)	-18%	-2	u	-22%	10µM*	7
Cc1cc2nc(-c3ccc(F)cc3)c(CC3CCCCC3)n2c(C)c1Br	u	-3	x	21µM*	x	36
CC(Oc1ccccc1)C(=O)NCc1ccnc(N(C)C)c1 (stereo unspecified)	x	3	x	x	x	x
CCN(c1ccccc1)S(=O)(=O)c1ccc(OC)c(NC(=O)c2ccco2)c1	u	-1	x	21µM*	x	14
O=C(CSc1nc2ccccc2nc1N1CCCC1)NCc1ccc(F)cc1	x	-2	x	x	x	x
COc1ccccc1NC(=O)c1c(Nc2ccccc2C)sc(C(=O)Nc2cccc(Cl)c2)c1N	21µM*	-8	u	u	20%	u
